A selection: hits, their analogues and other compounds. The true share with any hit is near 2.4%.
D2 PAM-1 = potentiates the human D2 dopamine receptor allosterically; P14416; DiscoveRx D2 beta-arrestin cells, luminescence, 90 min; 100% = 57 uM dopamine signal; potentiation, % (test concentration not listed); 360,000 tested, 0.23% active; in the data active = potentiation above about 50%
Target sequence (P14416 whole entry, looked up): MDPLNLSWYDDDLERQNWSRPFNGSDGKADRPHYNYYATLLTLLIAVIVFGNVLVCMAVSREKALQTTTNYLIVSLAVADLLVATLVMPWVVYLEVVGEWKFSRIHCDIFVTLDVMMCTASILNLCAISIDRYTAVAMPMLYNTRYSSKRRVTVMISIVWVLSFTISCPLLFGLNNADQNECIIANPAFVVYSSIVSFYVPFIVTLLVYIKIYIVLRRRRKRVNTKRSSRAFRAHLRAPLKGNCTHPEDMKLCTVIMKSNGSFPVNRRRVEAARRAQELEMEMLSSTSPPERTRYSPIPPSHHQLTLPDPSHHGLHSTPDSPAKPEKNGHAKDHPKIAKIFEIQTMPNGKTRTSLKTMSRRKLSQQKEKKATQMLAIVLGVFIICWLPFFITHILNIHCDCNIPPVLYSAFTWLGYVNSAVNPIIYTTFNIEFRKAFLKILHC
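PathHunter beta-arrestin assay in DiscoveRx D2 cells. Compounds were added with an EC20 of dopamine (50 nM final) for 90 min at 37 deg C. Luminescence was read 1 h after detection reagent, with 57 uM dopamine as the EC100 control.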
D2 ag-1 = activates the human D2 dopamine receptor; DiscoveRx PathHunter D2 beta-arrestin, luminescence, 90 min; 100% = 57 uM dopamine signal; activation, % (no concentration beside the values); 360,000 tested, 0.084% active; in the data active = activation above about 40%
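DiscoveRx PathHunter D2 beta-arrestin cells (2,100/well) attached overnight, then compound-stimulated 90 min at 37 C in HBSS/10 mM HEPES/0.1% Tween-20 buffer; beta-galactosidase complementation read by luminescence after 1 h at ambient temperature. Dopamine 57 uM final (EC100) as control.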
D2 antag = antagonizes the human D2 dopamine receptor; inhibition, % at 10 µM; 340,000 tested, 2% active; HEK293 TREx D2 cells, calcium flux, dopamine EC80; P14416; in the data active = inhibition above about 30%; inactive = below that, where a call was filed; note: 0% is about no effect
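In this primary screen, negative modulation is detected by tracking calcium flux after an EC80 dopamine challenge in inducible HEK293 T-REx D2 cells preexposed to test compound for 180 s.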
D2 ag-2 = activates the human D2 dopamine receptor | HEK293 T-REx D2 cells, calcium flux agonist mode | AID 485358 | 340,000 tested, 0.53% active | activation, % at 2 µM | P14416;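 active = activation over 3 SD above normal in the single-dose calcium agonist read, cut at about 30% in these data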; note: 0% is about no effect
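Tetracycline-induced HEK293 T-REx cells with force-coupled D2 receptor, plated overnight at 30 C, loaded with no-wash calcium dye. After a 10 s baseline, compound was pin-added and calcium flux read kinetically for 180 s; calcium rises flagged agonists.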
D2 PAM-2 = positively modulates the human D2 dopamine receptor allosterically; P14416; HEK293 T-REx D2, calcium flux, EC20 dopamine potentiation; potentiation, % at 10 µM; 340,000 tested, 0.34% active;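 active = potentiation over 3 SD above the plate norm, cut at about 30% in these data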; note: 0% is about no effect
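Tetracycline-induced HEK293 T-REx cells force-coupled to calcium signalling expressed D2; compounds were pin-added after a 10 s baseline, read kinetically 180 s, then an EC20 dopamine challenge followed with a further 180 s calcium read.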
An asterisk follows results filed as active; ? = inconclusive; · = no result given; ! = not confirmed by another sample.

SMILES | D2 PAM-1 | D2 ag-1 | D2 antag | D2 ag-2 | D2 PAM-2
Cc1cc(C)c(NC(=O)CCCn2c(=O)oc3ccccc32)c(C)c1 | -1 | -3 | 33* | 0 | 4
CCc1ccc(S(=O)(=O)Nc2nccs2)cc1 | -7 | 4 | 11 | 0 | 38*
Cc1csc(=O)n1CCC(=O)OCC(=O)Nc1ccc(S(N)(=O)=O)cc1 | 1 | 0 | 54* | -1 | 2
CCn1cnc2c(cnn2-c2ccccc2)c1=O | -3 | 0 | 26 | -1 | -9
CC(=O)c1ccccc1OCCOc1ccccc1C(C)=O | 0 | -6 | -4 | 0 | 1
COc1ccc(OC)c([N+](=O)[O-])c1C(N)=O | 50* | 8 | 7 | 0 | -8
O=C(c1ccccc1F)N1CCN(S(=O)(=O)c2ccc3c(c2)OCCO3)CC1 | 0 | 0 | 6 | -1 | -11
CCOC(=O)N1CCN(CCC(=O)Nc2ccccc2OC)CC1 | -12 | -1 | 50* | 2 | -6
Cc1ccccc1C(=O)NC(CC(C)C)C(=O)NN1C(=O)c2ccccc2C1=O (stereo unspecified) | 3 | -3 | 30* | 0 | -3
CCSc1nnc2c(n1)OC1(CCCC1)Nc1ccccc1-2 | 1 | -2 | 39* | -2 | 1
N#Cc1ccsc1NC(=O)CN1C(=O)NC2(CCCC2)C1=O | · | · | 40* | 0 | -20
COCCCNC(=O)CSc1nc2cc3c(cc2c(=O)n1CCCC(=O)NCc1ccc2c(c1)OCO2)OCO3 | · | · | · | 0 | 7
CCCCCCCCCCCCCCCCn1cc[n+](CC(C)=O)c1 | -7 | 2 | -6 | 1 | -7
CC1=CC(C)(C)Nc2ccc(OC(=O)c3ccco3)cc21 | 51* | 7 | -3 | 1 | 1
CCCCN(C)C(=O)c1nc2ccccn2c1CN1CCN(c2cnccn2)CC1 | -3 | -1 | -11 | 0 | -4
O=C(O)c1ccc2nc(-c3cc4cc(Cl)ccc4oc3=O)[nH]c2c1 | · | · | · | 0 | -13
OCC1(CCOc2ccccc2)CCN(Cc2ccc3cccc(F)c3n2)CC1 | -14 | -4 | 0 | 0 | 2
COc1ccc(NC(=O)c2cn(-c3ccccc3)nc2-c2ccncc2)cc1 | -9 | 6 | 68* | -1 | -21
O=C(COC(=O)c1ccc([N+](=O)[O-])cc1Cl)NCc1ccco1 | 7 | 8 | -5 | 0 | 0
O=C(CCCN1CCC(O)(c2cccc(C(F)(F)F)c2)CC1)c1ccc(F)cc1 | -34 | -4 | 9 | 1 | 17
CN(Cc1ccccc1)C(=O)Cc1ccccc1 | 0 | -1 | 2 | 1 | 17
CCOCCCn1c(=N)c(C(=O)NC2CCCC2)cc2c(=O)n3cccc(C)c3nc21 | · | · | · | 0 | -2
CCCCNCCOCCOc1ccccc1-c1ccccc1 | -27 | 2 | 76* | 0 | -21
N/C(=N\OC(=O)c1ccc([N+](=O)[O-])cc1Cl)c1ccccn1 | 17 | ? | 0 | 1 | -2
C=CCNCCCCOc1ccccc1-c1ccccc1 | -17 | -2 | 49* | 0 | -22
SMILES | D2 PAM-1 | D2 ag-1 | D2 antag | D2 ag-2 | D2 PAM-2
CCOC(=O)c1cc(-c2ccccc2)n[nH]1 | 2 | -1 | -15 | -1 | -1
COc1ccc(NS(=O)(=O)c2cccc(C(=O)NC3CCN(Cc4ccccc4)CC3)c2)cc1 | -24 | -1 | 16 | 0 | -8
NC(=S)NNC(=O)C12CC3CC(CC(C3)C1)C2 | -3 | -1 | 44* | 62* | -13
N=C1/C(=C\c2coc3ccccc3c2=O)C(=O)N=C2SC(c3ccncc3)=NN12 | 2 | 5 | 17 | 59* | -8
O=C(Nc1cccc(-c2cscn2)c1)C1CCN(Cc2ccc(CO)o2)CC1 | -18 | -2 | -2 | 1 | -19
Cc1cc(SCC(=O)N(C)c2c(N)n(Cc3ccccc3)c(=O)[nH]c2=O)nc2ccccc12 | -1 | -4 | 38* | 0 | -17
Nc1nc(Nc2cccc(F)c2)nc(NCc2ccco2)c1[N+](=O)[O-] | -5 | 0 | 7 | 4 | 0
CCN1CCCC1CNC(=O)c1cc([N+](=O)[O-])c(N(C)C)cc1OC (stereo unspecified) | -4 | -4 | 75* | 0 | -38
COc1ccccc1NC(=O)Cn1c(SCC(=O)NCc2ccccc2)nc2ccccc21 | · | · | · | · | 1
